Compound activity deposited in PubChem BioAssay by National Center for Advancing Translational Sciences (NCATS).
A selection: hits, their analogues and other compounds. The true share with any hit is near 19%.
Shiga toxin inh: A qHTS for Small Molecule Inhibitors of Shiga Toxin; 290,000 tested, 9.2% active; inhibition, % at 38.7 µM; Vero cells, Shiga toxin protein synthesis inhibition reporter; AID 2315, 2010; in the data active = inhibition mostly above about 28%, no sharp cut-off; inactive = mostly below about 43%; also: 0% is about no effect
Pf growth 96h: Primary qHTS for delayed death inhibitors of the malarial parasite plastid, 96 hour incubation; P. falciparum luciferase reporter growth, 96 h; Potency, µM (doses to about 28.7 µM), inactives show top-dose activity change, negative = inhibition, hits mostly inhibitors; 320,000 tested, 6.9% active; also: potency is read from the fitted curve at half-maximal effect; % is scaled to controls: 0 for no effect and ±100 for the full control effect
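Compounds incubated with erythrocytes infected by luciferase-expressing P. falciparum (2% hematocrit, 0.05% parasitemia final) for 96 hours, 37 C in 5% CO2. Growth inhibition scored as decreased luciferase luminescence.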
Pf growth 48h: Primary qHTS for delayed death inhibitors of the malarial parasite plastid, 48 hour incubation | P. falciparum luciferase growth in erythrocytes, 48 h | Potency, µM (doses to about 28.7 µM), for inactives: at the top dose activity change, negative = inhibition, hits mostly inhibitors | 310,000 tested, 5.9% active; also: potency is read from the fitted curve at half-maximal effect; % is scaled to controls: 0 for no effect and ±100 for the full control effect
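Luciferase-expressing parasites in RBCs, 2% Hct / 0.1% parasitemia final; RPMI 1640 + 0.5% Albumax; 37 C, 5% CO2, one generation; luminescence read-out, lower signal = inhibition.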
CHX counter: Cycloheximide Counterscreen for Small Molecule Inhibitors of Shiga Toxin; cell reporter, cycloheximide protein synthesis inhibition counterscreen; max response, %; 300,000 tested, 12% active; AID 2314, 2010; in the data active = max response mostly above about 13%, no sharp cut-off; inactive = mostly below about 14%; also: read at 38.3 µM for the half of the compounds with a filed dose; 0% is about no effect
Marburg entry inh: qHTS for inhibitors of binding or entry into cells for Marburg Virus | Marburg virus pseudotyped entry inhibition, cell reporter | Potency, µM (titrated, usually from 37.8 µM), without a hit: top-dose activity change, negative = inhibition, actives largely listed as inhibitors | 300,000 tested, 1.8% active; calls by dose curve; tested in HEK293 cells; also: potency is read from the fitted curve at half-maximal effect; % is scaled to controls: 0 for no effect and ±100 for the full control effect
Lassa entry inh: qHTS for Inhibitors of binding or entry into cells for Lassa Virus; Lassa virus pseudotype entry inhibition, cell reporter; Potency, µM (highest dose often 37.9 µM), without a hit: top-dose activity change, negative = inhibition, hits mostly inhibitors; 300,000 tested, 1.2% active; calls by dose curve; tested in HEK293 cells; also: potency is read from the fitted curve at half-maximal effect; % is scaled to controls: 0 for no effect and ±100 for the full control effect; nearly all actives have a fitted effect of over 50% in size
* = called active by the depositor; i = inactive; ? = inconclusive; · = no result given; [ ] = dose if it differs, or a comment. Unless noted, calls follow the shape of the dose curve; as a rule, active = well fitted inhibition curve with a large enough effect; inconclusive = small, poorly fitted or top-dose-only effect, or another doubt; inactive = no such curve, though single readings can be large or run the other way.

SMILES	Shiga toxin inh	Pf growth 96h	Pf growth 48h	CHX counter	Marburg entry inh	Lassa entry inh
COC(=O)c1ccc(C(=O)N2CCCC(CNC(=O)c3ccccc3Cl)C2)cc1 (stereo unspecified)	69	1%	36%	13*	?	6%
O=C(Oc1ccc2ccc(=O)oc2c1)c1ccccc1	-4	9.3µM*	10%	0	·	·
Cc1ccc(-n2ncc3c(=O)[nH]c(SCC(=O)N4CCCC4)nc32)cc1C	-21	?	-5%	-6	-9%	2%
Cc1cc(/C=C2/NC(=O)NC2=O)c(C)n1-c1sc2c(c1C#N)CCCC2	-10	·	?	17	?	4.5µM*
NNC(=O)CN1C(c2ccccc2Br)=Nc2ccc(Br)cc2C1c1ccccc1 (stereo unspecified)	1	?	?	-3	-9%	-1%
COc1ccc(OC(C)C(=O)Nc2cccc(F)c2)cc1 (stereo unspecified)	11	1µM*	-5%	1	?	5%
O=C1N=C(N2CCCCC2)SC1=C1CCCC1	45*	-2%	·	26*	?	13%
CCC(C)(C)C(=O)O	·	52%	35%	·	·	·
COc1ccc(S(=O)(=O)NNC(=O)Cc2csc(C)n2)cc1[N+](=O)[O-]	·	1%	7%	·	11%[46.1 µM]	-3%
COc1ccc2[nH]c(=O)c(CN(C(=O)c3cccnc3)c3ccccc3)cc2c1	-8	·	9%	-1	-5%	9%
CC(C)c1cc(C(=O)N/N=C/c2ccoc2)cs1	74*	-12%	3%	42*	·	·
Cn1c(O)c(C=NCCN2CCOCC2)c(=O)[nH]c1=S	1	-7%	-3%	-4	0%[46.1 µM]	2%[46.1 µM]
COc1ccc(OC)c(NC(=O)C(=O)/C=C(\O)c2cc(OC)ccc2OC)c1	-6	·	1%	-3	1%	0%
COc1ccc(N(CC(=O)Nc2ccccc2OC)S(=O)(=O)c2ccc(NC(C)=O)cc2)cc1	-3	?	?	1	?	3.2µM*
Cc1cccc(NC(=O)c2nc[nH]c2C(=O)N2CCc3ccccc3C2)c1	·	?	5%	·	·	·
CCOc1ccc(-n2c([S-])c(C(=O)Nc3ccc(S(=O)(=O)N4CCOCC4)cc3)[n+]3cc(C(N)=O)ccc23)cc1	-10	?	12µM*	-3	-2%[46.1 µM]	-6%
CC(=O)Oc1cccc(N2C(=O)c3ccc(C(=O)O)cc3C2=O)c1	-3	?	17%	-4	0%	-1%
COc1ccc(CN(C)C(=O)/C=C/c2ccc(S(=O)(=O)N3CCOCC3)cc2)cc1F	·	?	12µM*	·	-18%	?
O=C(c1ccc([N+](=O)[O-])cc1)N(Cc1ccccc1)Cc1ccccc1	·	·	·	·	12%[46.1 µM]	?
COc1ccc(Cl)cc1NC(=O)CSc1nc2ccsc2c(=O)n1CC1CCC(C(=O)O)CC1 (stereo unspecified)	43	-1%	?	1	·	·
CC1(C)Cc2c(cnn2-c2ccc(F)cc2)C(NC(=O)C2CCC2)C1 (stereo unspecified)	17	?	?	12	?	-12%
CCOC(=O)N1CCC(NC(=O)C2CCN(c3ccc(N4CCOCC4)nn3)CC2)CC1	-14	?	12%	7	-8%	-2%
COc1ccc(C2=C/C(=C\c3ccccc3OC(C)=O)C(=O)O2)cc1	103*	37%	28%	22*	·	·
CCS(=O)(=O)c1nnnn1-c1ccccc1S(C)(=O)=O	17	·	9.3µM*	20	?	20%[14.3 µM]
O=C(C[n+]1ccc(Cc2ccccc2)cc1)Nc1ccccc1	39*	?	-29%	25	0%[46.1 µM]	-9%
SMILES	Shiga toxin inh	Pf growth 96h	Pf growth 48h	CHX counter	Marburg entry inh	Lassa entry inh
CCn1cc(C(=O)NC(C)C23CC4CC(CC(C4)C2)C3)cn1 (stereo unspecified)	-3	5.2µM*	?	-3	?	-3%
COc1cc(C(=O)Cc2nc3ccccc3n2C)cc(OC)c1OC	21	-13%	?	8	2%[46.1 µM]	-26%[46.1 µM]
N#CC(C#N)=Cc1cn(-c2ncc(C(F)(F)F)cc2Cl)c2ccccc12	14	2%	-25%	5	2%[46.1 µM]	-15%
O=C(Nc1ccccc1O)c1ccc(NC(=O)C2CC2)cc1	83*	55%	2.1µM*	39*	?	-20%[46.1 µM]
COC1CC(=C(c2cccs2)c2cccs2)C[N+](C)(C)C1 (stereo unspecified)	·	-7%	4.8µM*	·	·	·
CCCn1c(=O)n(C)c(=O)c2c(SCC(=O)Nc3cc(C)on3)nc(C(C)(C)C)nc21	·	?	10µM*	·	·	·
O=[N+]([O-])c1cc(C(F)(F)F)ccc1Sc1ccc2ccccc2n1	19	81%	40%	8	-29%	-15%
CCc1ccc(CNC(=O)C2CCCN(c3nn4cc(-c5ccc(F)cc5)nc4s3)C2)cc1 (stereo unspecified)	·	·	·	·	·	19%[46.1 µM]
O=C(c1cc(C(=O)NCc2ccc(Cl)cc2)c(=O)n(Cc2ccc(Cl)cc2)c1)c1cc(F)ccc1O	-4	1.5µM*	2.9µM*	-1	2%	?
Cn1c(CSc2nc3ccccc3s2)nc2ccccc21	77*	-9%	52%	39*	?	?
COc1ccc(-c2nc3ccccc3s2)cc1NC(=O)c1cccc(F)c1	·	·	·	·	·	2%[46.1 µM]
O=C(CI)Nc1cccc2cccnc12	-13	·	·	-5	·	·
Cc1ccc(-c2nnc(N3CCN(C(=O)COc4ccccc4)CC3)c3ccccc23)cc1	-12	5.2µM*	·	1	?	?
CCO[C@@H]1OC(C(=O)Nc2ccccc2)=C[C@H](c2csc3ccccc23)[C@H]1CCCO	20	?	7.4µM*	-2	·	·
COc1ccccc1-c1nnc(NC(=O)Cc2ccccc2)o1	-5	?	3%	1	·	·
O=C(CN1CCCCCCC1)N/N=C/c1ccc(F)c(F)c1	30	65%	7%	2	-28%	-2%
N#Cc1nc(-c2ccc(F)cc2)oc1NCCCn1ccnc1	42*	-29%	-17%	39*	·	·
O=C(NCC(c1ccc2c(c1)OCO2)N1CCOCC1)C(=O)Nc1ccc(F)cc1F (stereo unspecified)	·	·	·	·	·	3%[46.1 µM]
O=C(Nc1ccc(Cl)cc1)Nc1ccc(-c2cnco2)cc1	29	?	?	20*	·	·
CCCn1cnc2cc(NCc3ccccn3)ccc21	85*	-11%	·	37*	·	·
CN1C(=O)c2ccc(N3CCCC3)cc2C1=O	55*	29%	81%	15*	14%	1%
CCOC(=O)c1c(C)n(CC(O)c2ccccc2)c2ccc(O)cc12 (stereo unspecified)	-9	12µM*	12µM*	-2	?	?
